Measured values from PubChem BioAssay.
Records with an inconclusive call do not appear. Activity calls are given as the source filed them. Cut-off read from the data, not from the text of the source: active = fluorescence slope change above about 50%; inconclusive = mostly about 31% to 49%; inactive = weaker than that.

Target: ATP-dependent translocase ABCB1 (Homo sapiens) (UniProt P08183)
Assay: P-glycoprotein substrate transport blockade – cell-based (AID 377)
Conditions: MDR1-expressing cells, fluorescent substrate accumulation slope; hits give high values; concentration not given here

ATP-dependent translocase ABCB1 (Homo sapiens), sequence (P08183 whole entry, looked up): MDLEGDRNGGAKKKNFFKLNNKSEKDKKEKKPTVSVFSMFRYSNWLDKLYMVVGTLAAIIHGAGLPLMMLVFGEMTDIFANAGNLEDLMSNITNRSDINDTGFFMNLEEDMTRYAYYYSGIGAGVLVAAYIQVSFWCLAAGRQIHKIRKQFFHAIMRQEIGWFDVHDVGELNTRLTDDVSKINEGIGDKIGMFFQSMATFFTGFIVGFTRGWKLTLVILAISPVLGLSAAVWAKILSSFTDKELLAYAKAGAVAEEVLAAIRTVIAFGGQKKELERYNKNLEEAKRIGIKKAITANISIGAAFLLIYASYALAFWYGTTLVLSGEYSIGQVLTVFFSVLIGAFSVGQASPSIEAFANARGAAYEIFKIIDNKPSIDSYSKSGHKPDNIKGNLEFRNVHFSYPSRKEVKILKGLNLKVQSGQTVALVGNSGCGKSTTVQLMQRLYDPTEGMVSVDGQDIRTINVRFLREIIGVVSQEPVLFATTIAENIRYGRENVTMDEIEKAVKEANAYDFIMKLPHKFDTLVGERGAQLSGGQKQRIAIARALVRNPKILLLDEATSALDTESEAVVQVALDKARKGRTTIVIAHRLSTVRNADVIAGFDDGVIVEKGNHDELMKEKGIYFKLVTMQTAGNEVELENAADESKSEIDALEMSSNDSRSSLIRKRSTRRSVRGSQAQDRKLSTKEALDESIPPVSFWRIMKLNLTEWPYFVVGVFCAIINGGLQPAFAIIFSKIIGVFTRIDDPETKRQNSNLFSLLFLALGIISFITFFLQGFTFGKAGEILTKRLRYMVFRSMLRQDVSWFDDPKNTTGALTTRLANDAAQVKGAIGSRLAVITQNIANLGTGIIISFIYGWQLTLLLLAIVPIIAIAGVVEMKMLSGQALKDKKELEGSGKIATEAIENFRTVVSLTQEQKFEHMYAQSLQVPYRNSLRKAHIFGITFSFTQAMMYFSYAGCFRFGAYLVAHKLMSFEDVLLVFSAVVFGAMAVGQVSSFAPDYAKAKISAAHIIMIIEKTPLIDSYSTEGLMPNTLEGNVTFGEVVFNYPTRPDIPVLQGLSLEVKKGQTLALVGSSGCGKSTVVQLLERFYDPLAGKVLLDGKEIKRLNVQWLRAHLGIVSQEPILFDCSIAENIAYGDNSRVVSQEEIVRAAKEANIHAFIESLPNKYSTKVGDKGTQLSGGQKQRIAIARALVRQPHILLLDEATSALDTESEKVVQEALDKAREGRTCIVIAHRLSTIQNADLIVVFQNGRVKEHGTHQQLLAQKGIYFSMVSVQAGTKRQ

## CO[C@H]1/C=C/O[C@@]2(C)Oc3c(C)c(O)c4c(O)c(c(/C=N/N5CCN(C)CC5)c(O)c4c3C2=O)NC(=O)/C(C)=C\C=C\[C@H](C)[C@H](O)[C@@H](C)[C@@H](O)[C@@H](C)[C@H](OC(C)=O)[C@@H]1C
  fluorescence slope change: 69.2% (active)
